Measured values as given in PubChem BioAssay AID2165 (The Scripps Research Institute Molecular Screening Center, 2009).
Values without a mark were called inactive. Activity calls are given as the source filed them. Cut-off read from the data, not from the text of the source: active = IC50 below about 9 µM; inactive = the rest.

System: Ba/F3 Cytotoxicity
Test: JAK2V617F project follow-up: kinase, reporter, cytotoxicity – HEL and Ba/F3 cells, late-stage follow-up (AID 2165)
Details: JAK2V617F panel: kinase, IRF1 reporter

Row | SMILES | IC50
1 | COc1cc2ncnc(Nc3cccc(Br)c3)c2cc1OC | > 40 µM
2 | Cc1[nH]c(=O)c(C(=O)C=Cc2cccc(Br)c2)c2c1CCCC2 | 0.67 µM (active)
3 | C/C(=C\c1ccccc1F)C(=O)c1c(C)cc(C)[nH]c1=O | > 40 µM
4 | Cc1cc(C)cc(NC(=O)COc2cccc(C)c2)c1 | > 40 µM
5 | Cc1cccc(NC(=O)COc2cccc(C)c2)c1 | > 40 µM
6 | O=C(COc1ccccc1)Nc1ncccn1 | > 40 µM
7 | C=CCNc1ncnc2cc(OC)c(OC)cc12 | > 40 µM
8 | CCS(=O)(=O)c1ccc(O)c(NC(=O)COc2cccc(C)c2)c1 | > 40 µM
9 | Cc1ccc(O)c(NC(=O)COc2ccc(C3CCCCC3)cc2)c1 | 3.91 µM (active)
10 | COCCOc1cc2nc[nH]c(=O)c2cc1OCCOC | > 40 µM
11 | N#C/C(=C\c1ccc(O)c(O)c1)C(=O)NCCCCc1ccccc1 | 0.33 µM (active)
12 | Cc1[nH]c(=O)c(C(=O)/C=C/c2ccccc2)c2c1CCCC2 | 0.89 µM (active)
13 | Cc1[nH]c(=O)c(C(=O)C=Cc2ccc(Cl)cc2)c2c1CCCC2 | 2.48 µM (active)
14 | CCOc1cc2ncnc(Nc3cccc(Br)c3)c2cc1OCC | 3.16 µM (active)
15 | Cc1ccc(O)c(NC(=O)COc2ccccc2Cl)c1 | 0.0217 µM (active)
16 | CCc1cccc(Nc2ncnc3cc(OCCOC)c(OCCOC)cc23)c1 | > 40 µM
17 | Cc1ccc(O)c(NC(=O)COc2cc(C)c(Cl)c(C)c2)c1 | 6.17 µM (active)
18 | COc1cc2ncnc(Nc3cccc(C)c3)c2cc1OC | > 40 µM
19 | COc1cc2ncnc(Sc3ccc(C)cc3)c2cc1OC | 3.68 µM (active)

Row | SMILES | IC50
20 | Cc1ccc(O)c(NC(=O)COc2cc(C)ccc2C)c1 | 1.36 µM (active)
21 | COc1ccc(C=CC(=O)c2c3c(c(C)[nH]c2=O)CCCC3)cc1 | 4.38 µM (active)
22 | Cc1ccc(O)c(NC(=O)COc2ccccc2C)c1 | 3.84 µM (active)
23 | COc1cc2ncnc(N[C@H](C)c3ccccc3)c2cc1OC | 3.19 µM (active)
24 | COCCOc1cc2ncnc(Nc3cccc(C#Cc4ccc(-c5ccccc5)cc4)c3)c2cc1OCCOC | > 40 µM
25 | Cc1cc(C)c(C(=O)/C=C/c2ccccc2F)c(=O)[nH]1 | 0.69 µM (active)
26 | COc1cc2ncnc(Nc3cccc(Cl)c3)c2cc1OC | > 40 µM
27 | COc1cccc(Nc2ncnc3cc(OC)c(OC)cc23)c1 | > 40 µM
28 | Cc1ccc(O)c(NC(=O)COc2ccc(C)c(C)c2)c1 | 5.02 µM (active)
29 | O=C(NCCc1cccnc1)C1CCC(=O)N(CCc2cccc(F)c2)C1 (stereo not drawn) | > 40 µM
30 | Cc1cccc(OCC(=O)Nc2cccc(C)c2C)c1 | > 40 µM
31 | Cc1[nH]c(=O)c(C(=O)C=Cc2ccc(C(C)C)cc2)c2c1CCCC2 | 2.74 µM (active)
32 | Cc1cccc(OCC(=O)Nc2cc(C)c(C)cc2O)c1 | > 40 µM
33 | CCC(C)Nc1ncnc2cc(OC)c(OC)cc12 (stereo not drawn) | > 40 µM
34 | Cc1cccc(OCC(=O)Nc2ccc(C)c(C)c2)c1 | > 40 µM
35 | Cc1cccc(OCC(=O)Nc2cccc(O)c2)c1 | > 40 µM
36 | COc1cc2ncnc(NC(C)C)c2cc1OC | > 40 µM
37 | Cc1ccc(O)c(NC(=O)COc2cccc(C)c2C)c1 | > 40 µM
38 | Cc1[nH]c(=O)c(C(=O)C=Cc2ccc(I)cc2)c2c1CCCC2 | > 40 µM
